HIV RNase H inh-1 = blocks HIV-1 RNase H cleavage of RNA/DNA duplex | P04585 | RT-RNase H RNA/DNA duplex cleavage, fluorescence | inhibition, % at 10 µM | actives 1.9% (n = 65,000) | AID 565; in the data active = inhibition above about 50%
RmlCD inh mix = inhibitors of RmlC and RmlD coupled enzymes; RmlC/RmlD coupled enzyme inhibition, 384-well mixture HTS; inhibition, % at 5.5 µM; actives 0.39% (n = 110,000); AID 1532; in the data active = inhibition above about 30%, passing the limit was not always enough; inconclusive = no clear call, values can overlap the other calls
HIV RNase H inh-2 = confirmation of HIV-1 reverse transcriptase RNase H inhibitors; inhibition, % at 10 µM; Recombinant RT RNase H, fluorescent RNA/DNA duplex cleavage; shares compounds with HIV RNase H inh-1; actives 39% (n = 1,000); in the data active = inhibition above about 48%; inconclusive = no clear call, values can overlap the other calls
* = called active by the depositor; ? = inconclusive; . = no result shown. Shown is part of a subset that was picked to be rich in hits.

SMILES	HIV RNase H inh-1	RmlCD inh mix	HIV RNase H inh-2
COC(=O)Nc1nc(C)c(C(=O)c2ccccc2)s1	.	-9.2	.
COc1ccc(C(c2sc3nc(C)nn3c2O)N2CCc3ccccc3C2)cc1 (configuration not stated)	78.6*	-8.5	4.5
CCN1CCN(c2nc(C)nc3c2sc(=S)n3C)CC1	90.2*	1.5	64.7*
CC(C(=O)Nc1ccccn1)N1C(=O)C2C3C=CC(C3)C2C1=O (configuration not stated)	74.1*	0.7	18.2
COc1cccc(NC(=O)c2cn(C)c(=O)c3cc(OC)c(OC)cc23)c1	-12.6	-12.9	.
CCC(C)c1ccc(OCCn2cc(/C=N/NC(=O)CSc3nnc(C)s3)c3ccccc32)cc1 (configuration not stated)	.	18.1	.
Cc1c(C)c2cc(Cl)c(OCc3nn[nH]n3)cc2oc1=O	-0.6	-6.2	.
O=S(=O)(NC1CCCCC1)c1ccc(-c2csnn2)s1	.	-3.2	.
O=C(O)C1Nc2c(C(=O)N3CCOCC3)cccc2C2C=CCC12 (configuration not stated)	76.8*	6.5	34.7
O=C(Cc1cccs1)NCCc1cn2ccccc2n1	.	6.2	.
Oc1ccc(N2CCN(C(c3ccncc3)c3nnnn3C3CCCC3)CC2)cc1 (configuration not stated)	78.9*	3.3	?
Cc1[nH]n(-c2cccc(Cl)c2)c(=O)c1C=NC12CN3CN(CN(C3)C1)C2	.	-9.6	.
CCOC(=O)Cc1csc(NC(=O)c2cccc(N3C(=O)CCC3=O)c2)n1	-16.8	7.3	.
CC(=O)c1c(C)[nH]c(C(=O)N2CCc3ccccc32)c1C	-9.4	-6.7	.
Clc1ccc(-c2nnc3sc(-c4ccccn4)nn23)cc1	-8.0	14.0	.
O=C(NCc1ccccc1)c1ccc2c(=O)n(CCCN3CCCC3=O)c(=S)[nH]c2c1	.	-8.9	.
CCCCn1c(SCC(=O)OCC)nc2c1c(=O)[nH]c(=O)n2C	67.8*	8.0	64.2*
CCn1c(C(O)c2ccc3c(c2)OCO3)nc2ccccc21 (configuration not stated)	-3.6	8.5	.
Cc1ccc(-c2cc(C(=O)Nc3cc(C)ccc3C)[nH]n2)c(O)c1	19.9	-12.4	.
CCC(C)c1ccc(O)c(NC(=O)c2cncc(Br)c2)c1 (configuration not stated)	2.8	-17.2	.
CCN1C(=O)/C(=C2/Sc3ccc(OC)cc3N2C)SC1=Nc1ccc(C(C)=O)cc1	6.2	.	.
Cc1cc(C)cc(OC(=O)CS(=O)c2ccc(C(F)(F)F)cc2[N+](=O)[O-])c1 (configuration not stated)	.	3.0	.
Oc1cc2c(cc1O)[C@@H](c1ccccc1)CNCC2	.	3.5	.
O=S(=O)(c1ccccc1)c1nc(-c2ccco2)oc1NCc1cccnc1	1.3	-13.5	.
CN(C(=O)c1coc(=O)c2ccccc12)c1ccc(F)cc1	72.5*	.	32.9
SMILES	HIV RNase H inh-1	RmlCD inh mix	HIV RNase H inh-2
Cc1cc(C)n(-c2nc3c(c(=O)[nH]c(=O)n3C)n2CC(O)COc2ccccc2C)n1 (configuration not stated)	-6.5	-11.8	.
CCOc1ccc(C(=O)Nc2cc(C)c3c(=O)oc4ccccc4c3n2)cc1	65.4*	9.5	19.6
COCCN1CSC(=S)N(Cc2ccco2)C1	62.9*	3.9	-8.3
CSc1nc2c(c(=O)[nH]1)C(c1cccs1)C1=C(CCCC1=O)N2 (configuration not stated)	16.7	9.3	.
CCCc1nnc(NC(=O)CN2C(=O)c3ccccc3C2=O)s1	.	-17.8	.
Cc1ccc2nc(NC(=O)CN(C)S(=O)(=O)c3cccc4nsnc34)sc2c1	50.5*	-13.5	39.0
COc1ccc(CC(=O)OCc2cc3ccccc3[nH]c2=O)cc1	-45.4	-5.8	.
CC(C)CN(C(=O)COC(=O)c1ccc2c(c1)NC(=O)CS2)C1CCS(=O)(=O)C1 (configuration not stated)	77.0*	-4.1	78.7*
C=CCn1c(-c2cccn(Cc3cccc(Cl)c3)c2=O)n[nH]c1=S	.	20.4	.
Cc1ccc(CCNC(=O)C2CC(c3cccc(F)c3)=NO2)cc1 (configuration not stated)	.	0.5	.
CCOc1ccccc1N1CSC2=C(C#N)C(c3c(OC)ccc4ccccc34)CC(=O)N2C1 (configuration not stated)	72.8*	-2.7	64.3*
CCCCC(=O)Nc1cc(OC)c(NC(=O)C2CCCCC2)cc1OC	.	-10.7	.
Cc1ccc(S(=O)(=O)N/N=C\C=C\c2ccccc2)cc1	.	5.8	.
O/N=C/c1cccn1-c1ccc(O)cc1	-5.8	10.3	.
Cc1cc(C)cc(NC(=O)C2CCCN(c3nc(C)cc(C)n3)C2)c1 (configuration not stated)	70.4*	-20.3	44.0
O=c1c2ccccc2sn1-c1ccc(S(=O)(=O)N2CCCC2)cc1	79.4*	34.0	27.5
CCOc1ccc(-c2nn3c(-c4ccccc4)nnc3s2)cc1	87.2*	-8.8	17.2
COc1ccc(N2CCN(c3ncnc4c3cnn4-c3ccc(C)cc3C)CC2)cc1	3.8	7.7	.
COc1ccc(-c2nc(CS(=O)(=O)CC(=O)NCCc3cc(OC)ccc3OC)c(C)o2)cc1	-6.6	2.8	.
O=C(NCCNC(=O)c1cccs1)c1ccco1	-0.7	-2.2	.
O=C(CSc1ccc2nnc(-c3cccnc3)n2n1)NCC1CCCO1 (configuration not stated)	6.7	-4.5	.
COc1ccc2nc(S(=O)Cc3ncc(C)c(OC)c3C)[nH]c2c1 (configuration not stated)	76.2*	-10.4	18.3
CCOc1ccc(-c2nn3c(-c4ccc(OC)cc4)nnc3s2)cc1	-0.8	.	.
N#CC1=C(N)SC(N)=C(C#N)C1CCC1CCCCC1	80.3*	-0.5	?
Cc1cc(C(F)(F)F)nc(SCC(=O)NC2=NC(=O)C(C)S2)n1 (configuration not stated)	60.3*	.	?
SMILES	HIV RNase H inh-1	RmlCD inh mix	HIV RNase H inh-2
CCc1sc(N(C(=O)Cc2ccccc2)c2ccc(F)cc2)nc1-c1ccccc1	.	-13.4	.
CCn1c(O)c(C=NC2CCCC2)sc1=S	.	8.0	.
CC(=O)C(C(C)=O)c1c(Cl)c(O)c(O)c2c(C(=O)c3ccccc3)coc12	100.3*	4.0	63.9*
Cc1ccc(C)c(-n2c(N)c(C(N)=O)sc2=S)c1	14.6	12.4	.
COc1ccccc1N(O)C1CC(=O)N(c2ccc(Br)cc2)C1=O (configuration not stated)	67.7*	-12.7	25.4
Cc1cccc(NC(=O)c2ccccc2Br)n1	63.2*	6.8	20.3
CCCn1c(=O)c(C(=O)Nc2ccncc2)c(O)c2ccccc21	-9.2	.	.
CC1(O)c2ccccc2C(=O)N1CCc1ccccc1F (configuration not stated)	89.1*	-10.7	16.0
CC(C)c1ccc(-c2c(C#N)c(N)nc(SCC(=O)N3CCCCC3)c2C#N)cc1	.	-8.5	.
C=CCSc1nc2c(cnn2-c2ccc(C)c(C)c2)c(=O)[nH]1	58.0*	4.8	59.0*
C=CCn1c(Cc2c[nH]c3ccccc23)n[nH]c1=S	53.6*	-12.3	20.1
C=CCn1c(SCn2nnc3ccccc3c2=O)nnc1-c1ccc(F)cc1	-3.4	-61.3	.
